# “And” between values parts separate entries of the source, which are not always exact repeats. Identical values can stand only once. Inconclusive results are not listed. The source made the active and inactive calls. Unless noted, calls come from the whole dose curve; as a rule, active = well fitted curve in the direction sought with a large enough effect; inconclusive = small, poorly fitted or top-dose-only effect, or another doubt; inactive = no such curve, though single readings can be large; an effect the other way counts as inactive or inconclusive.
# Assays:
# [1] = qHTS profiling of the MIPE4 collection as inhibitors of Plasmodium falciparum (3D7) proliferation (AID 743344; call rule not given here;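 note: scaled between DMSO vehicle wells and 0.29 µM artemisinin as full inhibition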); details: P. falciparum 3D7 in erythrocytes, SYBR Green DNA fluorescence, 72 h; at 28.5 µM unless noted
# Summary of the method: (§1)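 Parasite DNA was quantified by SYBR Green I fluorescence (ex 485, em 535 nm) after overnight lysis in saponin/Triton buffer at room temperature. Cultures at 0.3% parasitemia and 2.5% hematocrit were first exposed to compound for 72 h at 37 C; signals were normalised to artemisinin (0.29 uM) and vehicle wells.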
# [2] = qHTS profiling of the MIPE4 collection as inhibitors of Plasmodium falciparum (HB3) proliferation (AID 743347; call rule not given here;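 note: plate controls were DMSO vehicle wells for no effect and artemisinin wells for full effect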); details: P. falciparum HB3 in erythrocytes, SYBR Green DNA, 72 h; at 28.5 µM unless noted
# Summary of the method: as §1
# [3] = High-throughput drug toxicity screening in the BPDCN cell line Gen2.2 (AID 1224824; call rule not given here;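 note: cells exposed to compounds for 48 h before reading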); details: Gen2.2 BPDCN cells; at 45.8 µM (top of the series) unless noted
# Summary of the method: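 Readout is ATP luminescence from Gen2.2 cells after two days of drug exposure in serum-containing medium at 37 °C. Values express percent activity, with vehicle defining full signal and 9.2 uM bortezomib defining zero.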
# [4] = High-throughput drug toxicity screening in the BPDCN cell line Cal-1 (AID 1224825; call rule not given here); details: Cal-1 BPDCN cell viability, qHTS; at 45.8 µM (top of the series) unless noted
# Summary of the method: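 CellTiter-Glo luminescence after 48 h compound exposure; percent activity scaled with DMSO as 100% and bortezomib (9.2 uM final) as 0%. Cal-1 cells seeded at 500/well in RPMI, 10% FBS, no phenol red.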
# [5] = qHTS assay for measurement of the activity of small molecule inhibitors on Zika virus induced Caspase-3 activity in human iPSC derived neural progenitor cells (hNPCs) (AID 1224857); note: % of control where 0% means no effect; nearly all actives have a fitted effect of over 65% in size
# Summary of the method: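 Human iPSC-derived neural progenitor cells pretreated 1 hr with compounds, then infected with Zika virus (2 FFU/cell) for 6 hours at 37 C. Caspase-3/7 measured by Caspase-Glo luminescence; % inhibition calculated from induction scaled to uninfected (0%) and infected (100%) wells.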
# [6] = qHTS assay for measurement of the activity of small molecule inhibitors on Zika virus induced Caspase-3 activity in human astrocytoma cells (AID 1224859);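 note: plate controls were ZIKV-infected untreated cells for no effect and uninfected cells for full effect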
# Summary of the method: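 SNB-19 astrocytoma cells, 250/well, pretreated 1 h with compounds, then Zika virus at 2 FFU/cell for 6 h at 37 C; Caspase-Glo 3/7 luminescence after 30 min; percent inhibition normalised to uninfected and infected controls.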
# [7] = qHTS Screen of the MIPE 4.0 Collection Against Ewings Sarcoma (RDES) (AID 1259252); note: potency is the fitted concentration of half-maximal effect; nearly all actives have a fitted effect of over 35% in size
# Summary of the method: (§2)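 Dose series incubated 48 h with cells in RPMI plus 5% FBS, glutamine and penicillin/streptomycin; cell viability then quantified via CellTiter-Glo.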
# [8] = qHTS Screen of the MIPE 4.0 Collection Against Ewings Sarcoma (TC71) (AID 1259253); note: potency is the fitted concentration of half-maximal effect; nearly all actives have a fitted effect of over 40% in size
# Summary of the method: as §2
# [9] = qHTS Screen of the MIPE 4.0 Collection Against Ewings Sarcoma (EW8) (AID 1259255); note: nearly all actives have a fitted effect of over 35% in size; note: potency is the fitted concentration of half-maximal effect;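 for viability: 100% = DMSO-treated cells and 0% = medium-only wells without cells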
# Summary of the method: as §2
# [10] = qHTS Screen of the MIPE 4.0 Collection Against Ewings Sarcoma (TC32) (AID 1259256); note: nearly all actives have a fitted effect of over 45% in size; note: potency is the fitted concentration of half-maximal effect
# Summary of the method: as §2
# [11] = P-glycoprotein substrates identified in KB-8-5-11 adenocarcinoma cell line, qHTS therapeutic library screen (AID 1346987); note: nearly all actives have a fitted effect of over 65% in size; note: potency is the fitted concentration of half-maximal effect
# Summary of the method: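 In this qHTS, P-gp-rich KB-8-5-11 cells received library compounds across a concentration range. Viability was quantified by luminescence after 72 h at 37 degree C.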
# [12] = qHTS profiling of the MIPE4 collection as inhibitors of Plasmodium falciparum (DD2) proliferation (AID 743345; call rule not given here); details: P. falciparum Dd2 in erythrocytes, SYBR Green DNA, 72 h; at 28.5 µM unless noted
# Summary of the method: as §1
# [13] = qHTS profiling of the MIPE4 collection as inhibitors of Plasmodium falciparum (DD2) proliferation (Rep 2) (AID 743346; call rule not given here); details: P. falciparum Dd2 in erythrocytes, SYBR Green DNA, 72 h; at 28.5 µM unless noted
# Summary of the method: as §1
smiles,measurement,setting,value
Oc1ccc([C@@H]2Oc3ccc(O)cc3[C@@H]3CCC[C@@H]32)cc1,"parasite growth, % of DMSO control",[1],43.6%
same,"growth, % of control",[2],81.1%
same,"cell viability, % of control (lower = more cytotoxic)",[3],90.8%
same,viability (% of control),[4],14.4%
same,Potency,[5],inactive
same,Potency,[6],inactive
same,Potency,[7],18700 nM (active)
same,Potency,[8],26400 nM (active)
same,Potency,[9],10500 nM (active)
same,Potency,[10],9350 nM (active)
same,Potency,[11],5.9 µM (active) and 5.8 µM (active)
COc1cc(C[C@@H](CO)[C@H](CO)Cc2ccc(O)c(OC)c2)ccc1O,"parasite growth, % of DMSO control",[1],90.4%
same,"parasite growth remaining, % of DMSO control (lower = more inhibition)",[12],100%
same,"parasite growth, % of control (lower = inhibition)",[13],80.4%
same,"growth, % of control",[2],96.5%
same,"cell viability, % of control (lower = more cytotoxic)",[3],55.1%
same,viability (% of control),[4],23.4%
same,Potency,[5],inactive
same,Potency,[6],inactive
same,Potency,[7],209 nM (active)
same,Potency,[8],372 nM (active)
same,Potency,[9],743 nM (active)
same,Potency,[10],372 nM (active)
same,Potency,[11],inactive
CC(C=CC(=O)NO)=C[C@@H](C)C(=O)c1ccc(N(C)C)cc1,"parasite growth, % of DMSO control",[1],5.14%
same,"parasite growth remaining, % of DMSO control (lower = more inhibition)",[12],7.38%
same,"growth, % of control",[2],3.58%
same,"cell viability, % of control (lower = more cytotoxic)",[3],2.63%
same,viability (% of control),[4],2.32%
same,Potency,[5],inactive
same,Potency,[6],inactive
same,Potency,[7],526 nM (active)
same,Potency,[8],743 nM (active)
same,Potency,[9],187 nM (active)
same,Potency,[10],332 nM (active)
same,Potency,[11],1.05 µM (active)
CC(C)(O)[C@H]1CC[C@@](C)([C@H]2[C@@H](O)C[C@@]3(C)[C@@H]4C[C@H](O[C@@H]5O[C@H](CO)[C@@H](O)[C@H](O)[C@@H]5O)[C@H]5C(C)(C)[C@@H](O[C@@H]6OC[C@@H](O)[C@H](O)[C@@H]6O)CC[C@@]56C[C@@]46CC[C@]23C)O1,"parasite growth, % of DMSO control",[1],90.6%
same,"parasite growth, % of control (lower = inhibition)",[13],89.1%
same,"growth, % of control",[2],81.9%
same,"cell viability, % of control (lower = more cytotoxic)",[3],1050%
same,viability (% of control),[4],112%
same,Potency,[5],inactive
same,Potency,[6],inactive
same,Potency,[7],10500 nM (active)
same,Potency,[8],8330 nM (active)
same,Potency,[9],inactive
same,Potency,[10],inactive
same,Potency,[11],inactive

# — PubChem BioAssay (NCATS)
